The campaign covered roughly 1,100 compounds. About 340 (31%) were called active. Another 40% or so got no clear call; they are omitted. The call rests on the fitted dose curve; in most records, active means well fitted inhibition curve with a large enough effect; inconclusive means small, poorly fitted or top-dose-only effect; inactive means flat fitted curve, though single readings scatter. These entries were drawn from the full list.
target: Phosphatidylinositol 5-phosphate 4-kinase type-2 alpha (Homo sapiens) (UniProt P48426); test: qHTS for Inhibitors of PI5P4K: Confirmation in Primary Assay; details: PI5P4Kalpha enzyme, ADP-Glo luminescence, 60 min; series mostly up to 76.9 µM; activity change, negative = inhibition: at the top concentration; further: nearly all actives have a fitted effect of over 65% in size
Sequence (P48426 whole entry, looked up, canonical isoform): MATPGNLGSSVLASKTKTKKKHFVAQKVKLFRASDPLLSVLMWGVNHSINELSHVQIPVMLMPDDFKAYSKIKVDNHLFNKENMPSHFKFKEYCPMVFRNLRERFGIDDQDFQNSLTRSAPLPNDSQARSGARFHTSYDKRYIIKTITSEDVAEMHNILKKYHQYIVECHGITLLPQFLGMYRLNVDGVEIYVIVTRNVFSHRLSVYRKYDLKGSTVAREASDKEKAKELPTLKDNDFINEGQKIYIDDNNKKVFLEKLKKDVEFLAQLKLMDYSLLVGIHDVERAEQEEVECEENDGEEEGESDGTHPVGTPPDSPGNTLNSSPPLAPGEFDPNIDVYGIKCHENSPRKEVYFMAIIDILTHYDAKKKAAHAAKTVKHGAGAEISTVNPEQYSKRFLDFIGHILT
From the text: In addition to finding PI5P, we discovered the type II phosphatidylinositol 5-phosphate 4-kinase (PI5P4K) family (alpha, beta, gamma isoforms) that catalyze the conversion of PI5P to PI(4,5)P2. Alternatively, PI(4,5)P2 can also be synthesized through phosphatidylinositol-4-phosphate (PI4P) by the type I phosphatidylinositol 4-phosphate 5-kinases (PI4P5K). These PI5P4K enzymes therefore represent one way by which cells can regulate endogenous PI5P levels and play important roles in insulin signaling and in stress responses. […] A qHTS PI5P4K-alpha ADP-Glo assay was developed to identify specific modulators of human PI5P4K, phosphatidylinositol-5-phosphate 4-kinase (Type II PIPK). This assay was screened against the MLSMR containing ~400,000 small molecules (PubChem AID 652105). To confirm that the hits were not interacting with the detection enzyme system, a 1536-well counterscreen against the ADP-Glo kit (Promega) was utilized, as described in Davis et al., 2013 [1]. Davis et al., PLoS One. 2013;8(1):e54127. NIH Chemical Genomics Center [NCGC] NIH Molecular Libraries Probe Centers Network [MLPCN] MLPCN Grant: MH096575 Assay Submitter (PI): Atsuo Sasaki, Beth Israel Deaconess Medical Center
2 microL of PI5P4Kalpha/substrate buffer (columns 1-2, 5-48) are dispensed into Greiner white solid bottom 1536-well assay plates; column 3 receives only PI5P4Kalpha buffer as 0x substrate controls; column 4 receives only substrate buffer as 0x PI5P4Kalpha controls. Final assay buffer consists of 0.038 M HEPES pH 7.4, 0.28 mM EGTA, 0.1% CHAPS, and 5% DMSO (final concentration). Compounds are then transferred via Kalypsys pin tool equipped with 1536-pin array (10 nL slotted pins, V&P Scientific, San Diego, CA). Following addition of compound, 1 microL of ATP (5 microM final concentration, all columns) is added to initiate the reaction. ATP is diluted in an assay buffer consisting of 0.02 M HEPES pH 7.4, 60 mM MgCl2, 15 microM ATP, and 0.1% CHAPS. The plates are then incubated at room temperature for 60 minutes. ADP-Glo reagent 1 is added (2 microL) and plates incubated for 45 minutes, before ADP-Glo reagent 2 (4 microL) is added and plates incubated for 30 minutes. They are then transferred to a ViewLux high-throughput CCD imager (PerkinElmer) wherein single end-point measurements of luminescence are acquired using a clear filter.
Potency means the concentration at half of the fitted maximal effect.

Potency, active:
C[C@H](NC(=O)c1cc2c(cn1)[nH]c1ccccc12)C(=O)O 10 µM
Cc1cc(O)ccc1Nc1cc(-c2cccc(N(C)C)c2)ncn1 12.6 µM
COc1cc(C(=O)Nc2scc(-c3ccccc3)c2C(=O)O)cc(OC)c1OC 12.6 µM
COc1cccc(C2CC(=O)N3CN(c4cccc(Cl)c4C)CSC3=C2C#N)c1OC (stereo not given) 39.8 µM
OCCCNc1nccc(-c2cc(Nc3cccc(Cl)c3)ncn2)n1 14.1 µM
O=c1c2ccccc2[nH]c2ccc(O)cc12 20 µM
Cc1cccc(NC(=O)CNC(=O)c2cccc(-n3cccc3)c2)c1C 6.31 µM
COc1cc2nc(Nc3ccc(C)c(Cl)c3)nc(N)c2cc1OC 15.8 µM
COc1ccc(N2CSC3=C(C#N)C(c4ccc(OC)c(OC)c4)CC(=O)N3C2)c(OC)c1 (stereo not given) 12.6 µM
COc1ccc(NC(=O)c2cc(-c3ccco3)nc3ccccc23)cc1S(=O)(=O)N1CCOCC1 6.31 µM
Cc1ccc(-c2csc(NC(=O)c3ccc(Br)cc3)c2C(=O)O)cc1 14.1 µM
N#Cc1c(SCC(=O)Nc2nc3ccc(Br)cc3s2)sc2c(O)cc(=O)[nH]c12 4.47 µM
O=C1Nc2ccc(C(=O)c3ccco3)cc2/C1=C/c1cc(Cl)c(O)c(Cl)c1 0.207 µM
O=C(c1ccccc1)c1ccc2nc(-c3ccco3)c(-c3ccco3)nc2c1 4.47 µM
O=C(Nc1cc(S(=O)(=O)N2CCOCC2)ccc1O)c1ccc(NS(=O)(=O)c2ccc(Cl)s2)cc1 20 µM
O=C(Nc1cccc(S(=O)(=O)NC2=NCCCCC2)c1)c1cc(-c2ccco2)nc2ccccc12 2.82 µM
O=C(NCc1ccco1)c1ccc([N+](=O)[O-])o1 31.6 µM
c1ccc(CNc2nc(NCC3CC3)nc3cc(-c4ccccc4)sc23)cc1 12.6 µM
COC(=O)Cc1c(C)nc2nc(-c3ccc(C)cc3)[nH]n2c1=O 6.31 µM

Activity change, negative = inhibition, inactive:
COc1ccccc1Cc1c(-c2ccco2)nc2c(C)cc(Br)cn12 -11.9%
COc1ccccc1NC(=O)Cc1nnc(SCC(=O)Nc2ccccc2F)n1C -1.37%
N=c1oc2ccc3ccccc3c2cc1C(N)=S -20.2%
Cn1c(=O)oc2cc(S(=O)(=O)Nc3ccccc3)ccc21 -5.26%
COc1cccc2cc(C(C)N(CCCN3CCOCC3)C(=O)Nc3ccccc3)oc12 (stereo not given) 1.88%
Cc1ccc(Nc2nc(C)c3c(n2)CC(C)CC3=O)c(C)c1 (stereo not given) -0.0066%
O=C(NCCc1ccccc1)C(c1cccs1)N(C(=O)c1csnn1)C1CC1 (stereo not given) -0.725%
COc1ccccc1N(CC(=O)N1CCC(C(N)=O)CC1)S(=O)(=O)c1ccccc1 -7.71%
O=c1[nH]c(N2CCOCC2)cc2ccccc12 1.03%
COCCNC(=O)c1cc(-c2ccccc2)sc1N -27.2%
COc1ccc(C(=O)NCCSc2ccccc2)cc1OC -0.179%
Cc1cccc(C)c1NC(=O)C(c1ccc(C(F)(F)F)cc1)n1c(=O)c(-c2ccco2)nc2ccccc21 (stereo not given) -26.5%
O=C(COC(=O)Cc1ccsc1)Nc1cccc(F)c1 9.86%
Fc1cccc(Cc2c(-c3ccco3)nc3ccc(Cl)cn23)c1 -18.6%
COc1ccc(C(=O)N2CCCC2(C)C(=O)O)cc1C(F)(F)F (stereo not given) -0.629%
COc1ccc(C(=O)N2CCC2(C)C(=O)O)cc1F (stereo not given) -4.7%
COc1ccc(OC)c(C2CC(=O)N3CN(c4cccc(Cl)c4)CSC3=C2C#N)c1 (stereo not given) -11.7%
O=C(c1ccco1)N1CCN(C(=O)c2ccc(-c3ccc([N+](=O)[O-])cc3)o2)CC1 -22.3%
CC1CCN(C(=O)c2ccc(COc3ccccc3Cl)o2)CC1 -1.87%
CCOC(=O)C1=C(CC)Nc2ccccc2N=C1NC(=O)c1ccc(S(=O)(=O)N(C)C)cc1 2%
O=C(CSc1nc(O)cc(=O)n1-c1ccccc1)Nc1nc2ccccc2s1 -23.2%
Cc1ccc(-n2c(SCC(=O)Nc3ccc4c5c(cccc35)CC4)nc(O)cc2=O)cc1 -25.8%
CN1OC[C@@H]2CN3C(=O)N(c4cccc5ccccc45)c4ccccc4[C@@H]3C[C@@H]21 -17.2%
O=C1NN=C2CCCCCC12 (stereo not given) 3.7%
Cc1ccc(NC(=O)CN(C)C(=O)COc2ccc(C(=O)c3ccc(F)cc3)cc2)cc1 7.3%
CSc1ncccc1C(=O)Nc1ccc(OC(F)(F)F)cc1 11.7%
O=c1oc2cc(O)ccc2cc1-c1ccc(F)cc1 -21.3%
Cc1cc2ccccc2nc1SCC(=O)NC1CCCC1 3.8%
O=C(CC1C(=O)NCCN1CC1CCCCC1)NCc1cc(F)ccc1F (stereo not given) -5.29%
N#Cc1ccc(COC(=O)CC(NC(N)=O)c2ccc(Cl)cc2)cc1 (stereo not given) -7.64%
COc1cccc(CNS(=O)(=O)c2ccccc2Br)c1OC -0.448%

— PubChem BioAssay AID743286 (National Center for Advancing Translational Sciences (NCATS), 2014)
